In PubChem BioAssay (NCI) one finds growth data, which are given here for 40 molecules.

Compounds without any hit were thinned out: in the full panel of roughly 83,000, 20% have a hit.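 Note: values are percent growth. 100 is the growth of untreated cells, values between 100 and 0 indicate rising inhibition; between -100 and 0 indicates cell death.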 The source made the active and inactive calls.

The subject of this assay is KM12 colon. Briefly: NCI-60 one-dose screen, 48 h (100 = growth as untreated, 0 = no growth, -100 = all killed). As to conditions: 10 µM unless noted. As to the method:
Growth inhibition of the KM12 human tumor cell line is measured as a screen for anti-cancer activity. Cells are grown in 96 well plates and exposed to the test compound for 48 hours. Compounds are tested at a single concentration, which is 10^-5 M for most compounds. The reported endpoint is percent growth (GI% or GIPRCNT), where numbers from 0 - 100% represent growth inhibition, and numbers from -100% - 0 represent cell death. For example, a value of 40 represents 60% growth inhibition. A value of 0 means no net growth occurred over the course of the experiment. A value of -40 indicates 40% of cells at the beginning of the experiment died by the end of the experiment. A value of -100 means all cells are dead at the end of the experiment.
NCI-60 Human Tumor Cell Lines Screen was performed using the standard one-dose NCI protocol, which is described in more detail at https://dtp.cancer.gov/discovery_development/nci-60/default.htm.
Compounds with GIPRCNT values below 10 were considered active. Activity score was based on GIPRCNT using the following formula: […]
Score is 0 for GIPRCNT values of 100 or above, 50 for GIPRCNT values of 0, and 100 for GIPRCNT values of -100.
Take `Nc1nc([Se])c2ncn(C3OC(CO)C(O)C3O)c2n1` (stereo not given): the growth was 82.5% (inactive).

Take `CC1(C)N=C(N)N=C(N)N1c1ccc(OCCCNC(=O)Nc2ccc(S(=O)(=O)F)cc2)c(Cl)c1`: the growth was 22% (inactive).

For `COc1ccc(O)c(CNC(=O)CN2CCCC2=O)c1`, the growth is 101% (inactive).

Turning to `COc1cc2c(c(OC)c1OC)-c1ccc([O-])c(=O)cc1[C@@H](NC(C)=O)CC2.COc1cc2c(c(OC)c1OC)-c1ccc([O-])c(=O)cc1[C@@H](NC(C)=O)CC2.[Cu+2]`, the growth is 6.75% (active).

Regarding `Cc1cc(-c2nc3cc(F)ccc3[se]2)cc(F)c1N`, the growth was 61.2% (inactive).

Take `CC[C@H](C)[C@H](NC(=O)[C@H]1CCCCN1C)C(=O)N(C)[C@H](CCc1nc(C(=O)N[C@@H](Cc2ccccc2)C[C@H](C)C(=O)OC)cs1)C(C)C`: the growth is 15.8% (inactive).

Turning to `COc1cc(/C=C/[N+](=O)[O-])c([N+](=O)[O-])cc1OC`, the growth is 18.5% (inactive).

With `COC(=O)[C@H](Cc1c[nH]c2ccccc12)NC(=O)[C@@H](OC)[C@@H]1Cc2cc3cc(OC4CC(OC5CC(O)C(O)C(C)O5)C(O)C(C)O4)c(C)c(O)c3c(O)c2C(=O)[C@H]1OC1CC(OC2CC(OC3CC(C)(O)C(O)C(C)O3)C(O)C(C)O2)C(O)C(C)O1` (stereo not given in full), the growth is 0.363% (active).

`CC(=O)O[C@H]1CC[C@H]2[C@@H]3CC=C4c5nc(-c6ccccc6)sc5CC[C@]4(C)[C@H]3CC[C@]12C`: the growth is 42.3% (inactive).

Regarding `COc1ccc(/C=C\c2cc(OC)c(OC)c(OC)c2)c(NS(=O)(=O)c2ccc(Cl)cc2)c1O`, the growth was 1.25% (active).

As to `COc1ccc(S(=O)(=O)Nc2c(/C=C\c3cc(OC)c(OC)c(OC)c3)ccc(OC)c2O)cc1OC`, the growth was 4.9% (active).

In the case of `CC(=O)[O][Hg][c]1c(N)c(C)cc(C)c1F`, the growth was 81.4% (inactive).

For `CCC1(C(C)C)C(=O)NC(=S)NC1=O`, the growth was 100% (inactive).

On to `Clc1ccc2nnnn2n1`, for which the growth was -38% (active).

With `CC[C@H](C)[C@H](NC(=O)[C@H]1CCCCN1C)C(=O)N(C)[C@H](CC(=O)c1nc(C(=O)N[C@@H](Cc2ccccc2)C[C@H](C)C(=O)O)cs1)C(C)C`, the growth was 65.1% (inactive).

As for `O=c1[nH]cc(N(CCCl)CCCl)c(=O)[nH]1`, the growth is 86.5% (inactive).

On to `COc1ccc(/C=C\c2cc(OC)c(OC)c(OC)c2)cc1OCC(=O)Nc1nc2ccc(F)cc2s1`, for which the growth was 42.1% (inactive).

For the molecule `COc1ccc2c(c1)c(C1(O)CC(CSC#N)OC1=O)cn2C(=O)c1ccc(Cl)cc1` (stereo not given), the growth is 97.7% (inactive).

In the case of `CC[C@H](C)[C@H](NC(=O)NC(C)(C)C)C(=O)N(C)[C@H](C[C@@H](OC(C)=O)c1nc(C(=O)N[C@@H](Cc2ccccc2)C[C@H](C)C(=O)OC)cs1)C(C)C`, the growth is 13.8% (inactive).

`Cc1ccc(S(=O)(=O)F)cc1C(=O)O`: the growth is 109% (inactive).

`CCOc1ccc(/C=C/[N+](=O)[O-])cc1`: the growth is 70.7% (inactive).

As for `CC(=O)OC1C(OC/C2=C/C3[C@@H](C(C)C)CC=C(C)[C@@H]3CC(OC(=O)/C=C/c3cn(C)cn3)[C@]3(C)C=C[C@@]2(O)O3)OCC(O)C1O` (stereo not given in full), the growth was 14.1% (inactive).

For the molecule `CCCCCCC(=O)NC1=C(N2CC2)C(=O)C(NC(=O)CCCCCC)=C(N2CC2)C1=O`, the growth is 48.8% (inactive).

As to `CCCCN1CCCC[C@@H]1C(=O)N[C@H](C(=O)N(C)[C@H](CCc1nc(C(=O)N[C@@H](Cc2ccccc2)C[C@H](C)C(=O)OC)cs1)C(C)C)[C@@H](C)CC`, the growth was 28% (inactive).

`Cc1c(O)c(CN(CCCl)CCCl)cc(CN(CCCl)CCCl)c1O`: the growth is 103% (inactive).

For the molecule `CCOC(=O)[C@@H](C)C[C@H](Cc1ccccc1)NC(=O)c1csc([C@@H](C[C@H](C(C)C)N(C)C(=O)[C@H](CCC(C)C)NC(=O)[C@H]2CCCCN2C)OC(C)=O)n1`, the growth is 13.9% (inactive).

As for `Clc1cccc(NCOOC2(OOCNc3cccc(Cl)c3)CCCCC2)c1`, the growth is 51.4% (inactive).

On to `COC(=O)[C@@]1(C)CC[C@]2(C)CC[C@]3(C)C4=CC=C5C(=CC(=O)C(O)=C5C)[C@]4(C)CC[C@@]3(C)[C@@H]2C1`, for which the growth is -63.1% (active).

Regarding `CCOC(=O)N1CC1`, the growth was 107% (inactive).

For `CC[C@H](C)[C@H](NC(=O)[C@H]1CCCCN1C)C(=O)N(C)[C@H](C[C@@H](OC(C)=O)c1nc(C(=O)N[C@@H](Cc2ccccc2)C[C@H](C)C(=O)OC)cs1)C(C)C`, the growth is 2.43% (active).

Take `[Cl][Hg][c]1cc(Br)cc(Br)c1`: the growth is 70.4% (inactive).

For `COC(=O)[C@@H](C[C@H](Cc1ccccc1)NC(=O)c1csc([C@@H](C[C@H](C(C)C)N(C)C(=O)[C@@H](NC(=O)[C@H]2CCCCN2C)C(C)C)OC(C)=O)n1)NC(=O)OCc1ccccc1`, the growth is 1.08% [9.5 µM] (active).

As to `CN1C(=O)C23CC4(C56CC78SSC(CO)(C(=O)N7C5Nc5ccccc56)N(C)C8=O)c5ccccc5NC4N2C(=O)C1(CO)SS3` (stereo not given), the growth is -82.9% (active).

As to `O=C(N/N=C\c1ccc(N(CCCl)CCCl)cc1Cl)c1cccnc1`, the growth is 102% (inactive).

As for `CC(=O)Oc1ccccc1C(=O)NCCC[Se]C#N`, the growth was 29.6% (inactive).

For `CC[C@H](C)[C@H](NC(=O)[C@H]1CCCCN1C)C(=O)N(C)[C@H](C[C@@H](OC(C)=O)c1cccc(C(=O)N[C@@H](Cc2ccccc2)C[C@H](C)C(=O)O)n1)C(C)C`, the growth is -6.52% (active).

On to `CCCCN(CCCC)P(=O)(Oc1ccccc1)Oc1ccccc1`, for which the growth was 58.6% (inactive).

For `Clc1cccc(N2COOC3(OOC2)C2CC4CC(C2)CC3C4)c1`, the growth is 65.7% (inactive).

With `CNC(=O)Oc1cccc(C(F)(F)F)c1`, the growth was 110% (inactive).

In the case of `O=C(c1cccc(O)c1O)c1cn(Cc2ccc(F)cc2)c2cccc(O)c12`, the growth is 44.1% (inactive).
